In the supplement of paper PMC10338343:
± gives the standard deviation.

System: MILI (PIWIL2) piRISC loaded with L1MC piRNA (26 nt)
Assay: pre-steady-state target cleavage rate (min^-1); guide: L1MC piRNA 5'p-UAACUAAAUACUAUGCAAGCUGUAGG; MIWI and MILI are mouse PIWI proteins and EfPiwi is from a freshwater sponge; tags in brackets are library labels; higher = faster piRNA-guided slicing of the target
How it was run: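 The pre-steady-state cleavage rate was obtained by Cleave-'n-Seq with a burst-and-steady-state fit. A transcribed, DNA-blocked target RNA library (0.1 nM) was mixed with 1 nM active affinity-purified piRISC carrying one synthetic guide, with or without 500 nM GTSF1 partner protein, in HEPES–potassium acetate buffer at 33 °C for 0–8 or 0–960 min. Uncleaved targets were sequenced and normalised to depth and to weakly complementary targets, with three trials pooled and k3 capped at 0.0001 min^-1.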

[1] = auxiliary factor: 500 nM mouse GTSF1
[2] = auxiliary factor: none (no GTSF1)

Sequence	pre-steady-state target cleavage rate [1]	pre-steady-state target cleavage rate [2]
UCCUGGAUGUCCUUGCAUAGUAUCUUAGUUA	0.0833 ± 0.017	0.00566 ± 0.0029
UCCUGGAUCAGCUUGCAUAGUAUUCUAGUUA	0.239 ± 0.034	0.00658 ± 0.0024
UCCUGGAUGUCCUCGCAUAGUAUUUAGUUA	0.0711 ± 0.01	0.00777 ± 0.0022
UCCUGGAUGUCGUUGCAUAGUAUUGAGUUA	0.0312 ± 0.011	0.00363 ± 0.0032
UCCUGGAUGUCCUGUGCAUAGUAUUUAGUUA	0.0823 ± 0.025	0.0123 ± 0.0036
UCCUGGAUGAGCUUGCAAUGUAUUUAGUUA	0.0269 ± 0.0097	0.00445 ± 0.0026
UCCUGGAUGUCCUUGCUUAGUAUUUUGUUA	0.0587 ± 0.018	0.00384 ± 0.003
UCCUGGAUCAGCUUGCAAGUAUUUAGUUA	0.0793 ± 0.011	0.00478 ± 0.0023
UCCUGGAUGUGCUUGCAUAGUAUUAUAGUUA	0.15 ± 0.025	0.006 ± 0.0028
UCCUGGAUGAGCUUGCAAAGUAUUUUGUUA	0.0703 ± 0.019	0.00392 ± 0.0026
UCCUGGUACAGCUACGAUAGUAUUUAGUUA	0.15 ± 0.016	0.00343 ± 0.0026
UCCUGGAUGUCCUUGGAUAGUAUAUAGUUA	0.165 ± 0.035	0.0038 ± 0.0025
UCCUGGAUGUCCUUGCAUUGUAAUUAGUUA	0.014 ± 0.0069	0.00354 ± 0.0025
UCCUGGAUGUCGAAGCAUAGUAUAUUAGUUA	0.0302 ± 0.0085	0.00411 ± 0.0026
UCCUGGAUGAGCUUGCAAACUAUUUAGUUA	0.00935 ± 0.0025	0.00292 ± 0.0024
UCCUGGAUGUCCUUGCAGAGUAUUUAGUUA	0.0231 ± 0.011	0.00501 ± 0.0024
UCCUGGAUGUCGAAGCAUAGUAUUUUGUUA	0.0221 ± 0.0061	0.00241 ± 0.0023
UCCUGGAUGUCGUUGCAUCGUAUUUAGUUA	0.0281 ± 0.0074	0.00872 ± 0.0025
UCCUGGAUCAGCUAGCAUAGUAUAUAGUUA	0.22 ± 0.02	0.00644 ± 0.0023
UCCUGCUACACCUUGCAUAGUAAUUAGUUA	0.157 ± 0.026	0.00684 ± 0.002
